Compound activity as filed in PubChem BioAssay.
Most compounds without a hit are left out; they make up all but 3.8% or so of the library.
Nrf2 activator: Nrf2 pathway activation. AID 624171. AREc32 ARE-luciferase reporter (MCF7-derived line), luminescence, 24 h. hit rate 0.31% among 410,000. Potency, µM (titrated, usually from 46.1 µM), for the others: top-dose activation, hits mostly activators; also: % of control where 0% means no effect; nearly all actives have a fitted effect of over 65% in size
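ARE activation measured as luciferase luminescence (Steady-Glo, 30 min RT) in AREc32_Fluc cells after 24 hr compound exposure at 37 deg C, 5% CO2; cells seeded overnight at 1000/well in OPTI-MEM, 5% FBS.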
Nrf2 block: inhibitors of Nrf2 signaling; hit rate 2.1% among 360,000; Potency, µM (series often up to 46 µM), inactives show at the highest dose activity change, negative = inhibition, actives largely listed as inhibitors; A549 ARE-Fluc reporter, luciferase luminescence, 18-24 h; AID 504444; also: % is scaled to controls: 0 for no effect and ±100 for the full control effect; nearly all actives have a fitted effect of over 60% in size
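A549 ARE_Fluc cells, 5000/well, 5% FBS OPTI-MEM; compounds in dose-response, 18-24 h at 37 °C/5% CO2; CellTiter-Fluor viability read (Ex 405/Em 525), then BugLite luciferase luminescence = Nrf2 activity.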
mIDH1 inhibitor: inhibitors of human mutant IDH1 R132H | Potency, µM (highest dose often 76.6 µM), for the others: top-dose activity change, negative = inhibition, hits mostly inhibitors | hit rate 0.093% among 390,000 | AID 602179 | IDH1-R132H enzyme, NADPH consumption, diaphorase/resazurin fluorescence | O75874; also: % is scaled to controls: 0 for no effect and ±100 for the full control effect; nearly all actives have a fitted effect of over 65% in size
Target sequence (O75874 whole entry R132H, stated change not applied): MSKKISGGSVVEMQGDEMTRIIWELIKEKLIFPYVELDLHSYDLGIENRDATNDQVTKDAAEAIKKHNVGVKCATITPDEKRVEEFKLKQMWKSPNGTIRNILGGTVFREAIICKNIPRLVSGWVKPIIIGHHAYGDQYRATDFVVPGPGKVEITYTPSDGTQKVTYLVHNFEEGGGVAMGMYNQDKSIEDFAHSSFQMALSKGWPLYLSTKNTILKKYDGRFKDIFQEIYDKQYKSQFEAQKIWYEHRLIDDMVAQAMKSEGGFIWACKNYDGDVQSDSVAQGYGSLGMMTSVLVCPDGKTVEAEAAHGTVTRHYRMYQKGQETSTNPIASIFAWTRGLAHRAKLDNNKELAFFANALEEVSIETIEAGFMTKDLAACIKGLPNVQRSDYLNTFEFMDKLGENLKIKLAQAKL
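IDH1-R132H (0.5 ug/mL) preincubated 30 min with compound, then NADPH (0.016 mM) and alpha-KG (2 mM) added; 80 min at RT, pH 7.5. Remaining NADPH coupled via diaphorase/resazurin to fluorescence (540/590 nm); concentration-response curves normalized to no-enzyme control.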
A549 viability: kills or reduces viability of A549 cells in Nrf2 counter-screen; hit rate 0.16% among 390,000; AID 504648; Potency, µM (highest dose often 46 µM), for the others: at the highest dose activity change, negative = cytotoxicity, most hits filed as inhibitors; A549 ARE-Fluc cells, CellTiter-Fluor viability, 18-24 h; also: % is scaled to controls: 0 for no effect and ±100 for the full control effect
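A549 ARE_Fluc cells in 5% FBS OPTI-MEM were exposed to compounds in concentration-response for 18-24 h at 37 deg C. Viability was read by CellTiter-Fluor fluorescence (Ex 405/Em 525) after 30 min, before the luciferase read.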
ELG1 DNA repair: ELG1-dependent DNA repair inhibition | AID 504467 | Potency, µM (doses to about 46.1 µM), for inactives: at the highest dose activity change, negative = inhibition, most hits filed as inhibitors | hit rate 2.3% among 330,000 | HEK293T ELG1-luciferase reporter, luminescence, 16 h; DNA damage induced by 5-fluorouridine; also: % is scaled to controls: 0 for no effect and ±100 for the full control effect; nearly all actives have a fitted effect of over 55% in size
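Step one: seed 2,000 cells per well. Step two: pin-transfer compound or DMSO alongside 5-fluorouridine. Step three: incubate 16 hr, 37 °C, 5% CO2. Step four: add ONE-Glo, wait 30 min, read luminescence.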
* hit, by the source's call; ? = inconclusive; . = not tested or not shown; [ ] = remark or other dose. Calls follow the shape of the dose curve; as a rule, active = well fitted curve in the direction sought with a large enough effect; inconclusive = small, poorly fitted or top-dose-only effect, or another doubt; inactive = no such curve, though single readings can be large; an effect the other way counts as inactive or inconclusive. Potency is read from the fitted curve at half-maximal effect.

SMILES | Nrf2 activator | Nrf2 block | mIDH1 inhibitor | A549 viability | ELG1 DNA repair
COc1ccc(Nc2ncc3c(n2)CC(c2ccccc2)CC3=O)cc1 (stereo not drawn) | 0% | ? | 3% | 4% | 15µM*
Cc1sc(NC(=O)c2ccco2)c(CN2CCCCC2)c1C | 8.9µM* | 18% | 1% | 9% | -1%
O=C(N/N=C/c1sc(N2CCOCC2)nc1-c1ccccc1)c1ccccc1O | 0% | 16µM* | -6% | 23µM* | 18µM*
CCCNC(=O)c1nn2cc(Br)cnc2c1Br | 0% | 8% | -9% | 0% | 1%
COc1ccc(NC(=O)Cn2c(=O)nc(-c3ccccc3)c3ccccc32)cc1OC | 2% | . | -13% | 0% | .
O=C(Nc1cc(C(F)(F)F)ccc1N1CCOCC1)c1ccc(F)cc1 | 0% | -13% | -8% | -4% | ?
CCOC(=O)N1CCC(NS(=O)(=O)c2ccc(NC(C)=O)c(Cl)c2)CC1 | -1% | 12µM* | 24% | 1% | 7.3µM*
COc1ccc(OC)c(-c2nnc(-c3ccc(C)o3)o2)c1 | 11µM* | ? | 7% | 1% | 17%
O=c1oc2ccccc2nc1/C=C(O)/C=C/c1ccc(F)cc1 | 18µM* | 11% | 1% | -7% | ?
Cn1cccc1C(=O)OCC(=O)N1CCN(c2ccccc2)CC1 | 3% | ? | -8% | -3% | 0%
COc1ccc(-c2csc(NC(=O)C3CC(=O)N(c4ccc5c(c4)OCCO5)C3)n2)cc1 (stereo not drawn) | 0%[9.22 µM] | ? | 0% | -10% | 23µM*
CCOc1c2ccc(C(=O)NCc3cc(C(F)(F)F)cc(C(F)(F)F)c3)cc2nn1CCOC | 0% | ? | 6% | -6% | 4%
CSc1nccc(N2CCN(c3ccc(F)cc3)CC2)n1 | 4% | ? | 0% | -12% | 1%
COc1cccc2c1C(=O)c1c(O)c3c(c(O)c1C2=O)C[C@@](O)(C(=O)CO)C[C@@H]3O[C@H]1C[C@H](N)[C@@H](O)[C@H](C)O1 | -4% | 3.3µM* | 4% | ? | .
COc1ccc(Cn2ccnc2SCC(=O)Nc2cc(C(F)(F)F)ccc2Cl)cc1 | -1% | . | -12% | 0% | .
CCOC(=O)c1cnc2c(ccc3ccccc32)c1Nc1ccc(OC)cc1OC | 0% | 3% | 20% | -13% | .
Cc1occc1C(=O)Nc1nccs1 | 2% | 8% | 3% | -12% | 6%
Cn1nnnc1Sc1ncnc2scc(-c3ccc(S(C)(=O)=O)cc3)c12 | . | ? | . | 2% | .
Cc1nc2cc(NS(=O)(=O)c3ccc(Br)cc3)ccc2n1C | 0% | ? | 8% | 1% | 21µM*
Cc1nc(-c2ccc(S(=O)(=O)NCC3CCN(C(=O)OC(C)(C)C)CC3)s2)cs1 | 5% | ? | -1% | -3% | 21µM*
O=C(Cc1nnc(-c2cc3ccccc3[nH]2)o1)Nc1cc(C(F)(F)F)ccc1Cl | . | -19% | . | 1% | .
COc1ccc(CNC(=O)c2cc3c(-c4ccccc4F)nn(C)c3s2)cc1 | 0% | ? | -6% | 1% | .
CC1CCN(C(=O)CSc2nnc3c(n2)[nH]c2ccccc23)CC1 | 0% | 8.2µM* | 1% | -24% | -19%
Cc1cc(Cl)ccc1OCC(=O)N1CCC(c2nc3ccccc3o2)CC1 | -1% | ? | -8% | -2% | .
Cc1sc(-c2cc3ccccc3oc2=O)nc1-c1ccc(Cl)cc1 | ? | . | 0% | 4% | .
SMILES | Nrf2 activator | Nrf2 block | mIDH1 inhibitor | A549 viability | ELG1 DNA repair
Cc1cc(C(=O)N2CCCC(C(=O)c3ccc(Oc4ccccc4)cc3)C2)n[nH]1 (stereo not drawn) | -2% | ? | 3% | -9% | ?
CCc1ccc(OC(C)C(=O)N2CCC(c3nc4ccccc4s3)CC2)cc1 (stereo not drawn) | 0% | 18µM* | 7% | -22% | .
COc1ccc(C2Nc3ccc(Cl)cc3C(=O)N2Cc2ccccc2)cc1COc1ccc(NC(C)=O)cc1 (stereo not drawn) | . | ? | . | 0% | .
CCOC(=O)N=Nc1c(O)n(CC(=O)OC)c2ccccc12 | 0% | 26% | 10% | 3% | 0%
COc1ccc2nc(NC(=O)CCn3cccc3)sc2c1 | 3% | 19% | 6% | -12% | 26%
Cc1cccc(NC(=S)N/N=C/c2cccc(O)c2)c1C | 0% | 2% | 0% | 2% | 18µM*
Cc1ccc(NS(=O)(=O)c2ccc(C(=O)N3CCCCCCC3)cc2)cc1 | 0% | 21µM* | -6% | -7% | 0%
CCCN1C(=O)c2[nH]nc(-c3ccccc3O)c2C1c1ccc(OCc2ccccc2)c(OC)c1 (stereo not drawn) | -1% | ? | -26% | ? | .
Cn1c(=O)c2sccc2n2c(CCC(=O)Nc3ccc(F)cc3)nnc12 | -1% | 3%[9.27 µM] | 32% | 12% | .
COCCn1c(N)c(C(=O)NCC2CCCO2)c2nc3ccccc3nc21 (stereo not drawn) | 0% | ? | 6% | ? | ?
COC(=O)c1[nH]c2ccccc2c1NC(=O)CN1CCCCCC1 | 0% | -18% | -1% | 1% | ?
CC[n+]1c(/C=C(\C)OC)sc2ccccc21 | -1%[9.22 µM] | -11% | -8% | -2% | ?
Cc1ccc(C)c(N2CCN(C(=O)C3CCCN(c4ncnc5c4nc4n5CCCCC4)C3)CC2)c1 (stereo not drawn) | -1% | 15µM* | -18% | -18% | 13µM*
CC1CCC2(CC1)NC(=O)N(CC(=O)N(Cc1ccccc1)C(C)(C)C)C2=O (stereo not drawn) | -1% | 4% | 6% | 8% | 6%
CC(=O)Nc1ccc(S(=O)(=O)Nc2ccc3nc(C)sc3c2)cc1 | 1% | 16µM* | -2% | -15% | ?
O=C1NC[C@@H](CCCCN2C[C@H](Cc3ccc(O)cc3)N(CCc3ccccc3)C(=O)C2=O)N(CCc2ccc(O)cc2)C1=O | 0% | . | . | . | .
CC1=C(C(=O)Nc2ccccc2)C(c2cccc(O)c2)n2nc(-c3ccccc3Cl)nc2N1 (stereo not drawn) | 11% | -3% | 0% | -5% | .
N#Cc1ccccc1OCC(=O)Nc1cccc(S(=O)(=O)N2CCCCCC2)c1 | 0% | -14% | 4% | -3% | 18µM*
CCOc1ccc(NC(=O)CSc2ccc(-c3ccccn3)nn2)cc1 | 0% | -7% | 2% | 1% | ?
Cc1ccc2c(=O)cc(C(=O)NCCc3ccc(S(N)(=O)=O)cc3)oc2c1 | 0% | -25% | 6% | -5% | 9.2µM*
c1ccc(C2=Nn3c(nnc3-c3ccncc3)SC2)cc1 | 1% | ? | 15% | 2% | 8.2µM*
O=C(NCCC1=CCCCC1)c1ccc(Cl)c(S(=O)(=O)N2CCCCC2)c1 | 0% | 15µM* | -10% | 3% | -14%
